PubChem BioAssay (NCI)
This is part of a sample that, as a whole, favours compounds with a hit. Of some 83,000 tested, about 20% had one in any assay.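 The endpoint reported here, percent growth, reads 100 for growth as untreated, 0 for no net growth and -100 for all cells dead.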 A number with no mark means an inactive call. The source made the active and inactive calls. The calls were made as follows: active = growth percent below 10; inactive = the rest.

Assays:
Assay in all cases: NCI-60 one-dose screen, 48 h (100 = growth as untreated, 0 = no growth, -100 = all killed)
Conditions in all cases: 10 µM unless noted
[1] = system: DU-145 prostate
[2] = system: K-562 leukemia
[3] = system: MALME-3M melanoma
[4] = system: MDA-MB-231 breast
[5] = system: RXF 393 renal
[6] = system: SF-268 CNS
[7] = system: SF-295 CNS
[8] = system: SF-539 CNS
[9] = system: UACC-257 melanoma
[10] = system: M14 melanoma
[11] = system: HCT-15 colon
[12] = system: HT29 colon
[13] = system: SNB-75 CNS
[14] = system: SNB-19 CNS
[15] = system: U251 CNS
[16] = system: PC-3 prostate
[17] = system: SK-MEL-5 melanoma
[18] = system: UACC-62 melanoma
[19] = system: LOX IMVI melanoma
[20] = system: SK-MEL-28 melanoma

Structure (SMILES)	growth [1]	growth [2]	growth [3]	growth [4]	growth [5]	growth [6]	growth [7]	growth [8]	growth [9]	growth [10]	growth [11]	growth [12]	growth [13]	growth [14]	growth [15]	growth [16]	growth [17]	growth [18]	growth [19]	growth [20]
CC(=O)[C@H]1CC[C@]2(C)[C@@H]1CC[C@@H]1[C@@]3(C)C/C(=C/c4cccnc4)C(=O)C(C)(C)[C@@H]3CC[C@]12C	85.3%	30.3%	82.6%	83.9%	97.7%	79.7%	89.8%	97.6%	63.4%	71.8%	54.4%	57.1%	106%	87.1%	60.7%	26.9%	38.9%	59.9%	87.6%	94.9%
Cn1cc(-c2csc(-c3cn(C)c4ccc(F)cc34)n2)c2cnccc21	-6.44% (active)	-60.3% (active)	-92.5% (active)	-33.1% (active)	-85.5% (active)	-60.3% (active)	-81.1% (active)	-92.5% (active)	-73.1% (active)	-80% (active)	-46.4% (active)	-66.8% (active)	-73% (active)	3.63% (active)	-89.5% (active)	10.5%	-94.1% (active)	-69.4% (active)	-90% (active)	-95.9% (active)
O=C(Oc1ccccc1)c1cc(O)c(O)c(O)c1	76.2%	50.8%	88%	63.4%	110%	59.7%	73.5%	54%	112%	68.4%	39.8%	85.7%	79.5%	65.2%	54.8%	70.4%	58.4%	31.3%	59.3%	89.9%
O=C1C2C(c3cccs3)C=C(c3ccc(Cl)cc3)N2C(=S)N1c1ccccc1 (configuration not stated)	110%	101%	115%	86.3%	102%	96.7%	104%	93%	105%	101%	112%	114%	97.9%	94.4%	97.9%	85.7%	97.8%	88.8%	98%	105%
CN1/C(=C/C=C/c2n(Cc3ccc4ccccc4c3)c(Cl)c(Cl)[n+]2Cc2ccc3ccccc3c2)Oc2ccccc21	-86.6% (active)	89.4%	-97.1% (active)	-94% (active)	-88.2% (active)	-69.4% (active)	-68.4% (active)	-94% (active)	-77.9% (active)	-77% (active)	-72.9% (active)	-79.7% (active)	-63.6% (active)	-96.3% (active)	-97.3% (active)	-78.4% (active)	–	-94.4% (active)	-93.8% (active)	-89.5% (active)
O=C1/C(=C/c2ccc(Br)cc2)COc2ccc(O)cc21	101%	9.11% (active)	91.7%	85.9%	95.9%	89.8%	100%	92.5%	103%	83.7%	42.5%	28.9%	92.7%	87.3%	57%	77.4%	–	79.3%	-1.48% (active)	97.7%
O=C(O)/C=C\C(=O)Nc1ccc2c(c1)Cc1cc(F)ccc1-2	111%	104%	98.9%	112%	114%	96%	96.4%	94.9%	115%	96.4%	100%	96.3%	86%	103%	106%	97.3%	–	103%	96.4%	105%
O=S(=O)(Nc1ccc(Br)cc1)c1ccc(-c2cnc(C3CC3)o2)cc1	38.1%	11.3%	44.4%	35.2%	10.4%	39.9%	28.9%	3.63% (active)	66.1%	18.1%	20.8%	13.9%	-6.53% (active)	35.3%	24.9%	29.2%	19.2%	23.6%	45.9%	53.5%
